According to PubChem BioAssay:
A number with no mark means an inactive call.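 The calls were made as follows: active = NADPH fluorescence slope more negative than the mean of all samples by about 3 SD, 99.7% confidence; inactive = the rest.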

biological target: Voltage-gated potassium channel subunit beta-2 (Rattus norvegicus) (UniProt P62483); assay: KvBeta positive modulators, primary screen, biochemical, NADPH fluorescence (AID 623); conditions: Recombinant KvBeta, NADPH fluorescence decrease slope, 10 min; at 10 µM; hits give low values;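 also: fluorescence intensity change per second fitted from 20 to 320 s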
Sequence (P62483 whole entry, looked up): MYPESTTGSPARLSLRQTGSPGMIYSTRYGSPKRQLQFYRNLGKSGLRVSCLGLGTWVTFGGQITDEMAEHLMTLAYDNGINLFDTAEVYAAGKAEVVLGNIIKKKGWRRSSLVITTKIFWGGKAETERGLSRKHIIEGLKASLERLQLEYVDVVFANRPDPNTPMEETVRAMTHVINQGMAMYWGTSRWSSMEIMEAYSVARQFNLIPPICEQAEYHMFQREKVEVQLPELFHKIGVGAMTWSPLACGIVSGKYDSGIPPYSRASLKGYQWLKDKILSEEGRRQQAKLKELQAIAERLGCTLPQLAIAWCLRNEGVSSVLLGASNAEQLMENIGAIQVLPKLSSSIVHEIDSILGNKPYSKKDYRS

Row | Structure (SMILES) | NADPH fluorescence slope
1 | CC1=C(C#N)C(=O)NC(C)(C)C1 | 1.8e-05
2 | O=C(NCCO)c1scc2c1OCCO2 | 6.5e-05
3 | O=C(Cn1ccc2ccccc2c1=O)NCCC(=O)NC1CCN(Cc2ccccc2)CC1 | -0.000203
4 | CCOc1cc2[nH]c(=O)n(CCCCC(=O)N3CCCCCC3)c(=O)c2cc1OCC | -0.00041
5 | COc1nc(OC)nc(N2CCC(C(=O)NC3CCCCCC3)CC2)n1 | 6.4e-05
6 | Cc1ccccc1CN1CCNC1=O | -4e-05
7 | CCC1(CC)C(=O)C(C)(C)C(=O)OC1c1cccs1 (centres undefined) | -4.2e-05
8 | O=C(NCc1ccccc1)N1CCn2c(nc3ccccc32)C1 | -2.6e-05
9 | CC1CCN(C(=O)CSc2nnc(-c3cccnc3)n2C2CCCCC2)CC1 | -2.5e-05
10 | CCCCNC(=O)Nc1ccnn1C1CCCCC1 | -1.6e-05
11 | COc1ccc(OC)c(C2=NOC(C(=O)NCCN3CCOCC3)C2)c1 (centres undefined) | 3.7e-06
12 | CCCc1n[nH]c2c1/C(=N/O)CC(c1ccccc1)C2 (centres undefined) | 4.1e-05
13 | CCOC(=O)C1CCN(C(=O)c2ccc(OC)cc2OC)CC1 | 5.6e-06
14 | CN(CCCC(=O)Nc1ccncc1)S(=O)(=O)c1ccc(Cl)cc1 | 2.2e-07
15 | CCSc1ncc(C#N)c(=O)[nH]1 | -0.000177
16 | CCOc1ccccc1N1C(=O)CC(Sc2ncccc2C(=O)O)C1=O (centres undefined) | -8.3e-07
17 | COc1ccc(Cn2c(C)nc3c(c2=O)c2nc4ccccc4nc2n3Cc2ccco2)cc1 | -4.4e-06
18 | CCn1c2ccccc2c2cc(NC(=O)Cc3ccc(S(=O)(=O)N4CCOCC4)s3)ccc21 | 1e-05
19 | C/C(Cl)=C\Cn1c(NCCc2ccccc2)nc2c1c(=O)n(C)c(=O)n2C | -2.8e-05
20 | Cc1ccc2cc(CN(CC(C)C)C(=O)C3CCCO3)c(=O)[nH]c2c1 (centres undefined) | 6.7e-05
21 | COC(=O)C1(C(=O)OC)Sc2ccccc2C1=O | 1.6e-05
22 | CCn1c(CC(=O)Nc2cccc(OC)c2)nnc1SCC(=O)Nc1nccs1 | -3.8e-05
23 | O=C(O)CCc1ccc(-c2cccs2)n1NC(=O)c1ccco1 | 1.5e-05
24 | c1nc(NCC2CCCO2)c2[nH]cnc2n1 (centres undefined) | 1.9e-05
